Inconclusive results are not listed. Calls of active or inactive are those of the source. The call rests on the fitted dose curve; in most records, active means well fitted inhibition curve with a large enough effect; inconclusive means small, poorly fitted or top-dose-only effect; inactive means flat fitted curve, though single readings scatter.
Legend:
Experiment in all cases: qHTS profiling for inhibitors of Plasmodium falciparum proliferation (AID 504749); further: nearly all actives have a fitted effect of over 60% in size
Settings in all cases: P. falciparum in erythrocytes, SYBR Green DNA, 72 h; series mostly up to 28.7 µM
CP201 = test system: CP201
Method in brief: (§1)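 P. falciparum-infected erythrocytes (0.3% parasitemia, 2.5% hematocrit final) were exposed to compounds for 72 h at 37 C in 5% CO2, then lysed with SYBR Green buffer overnight at room temperature; parasite DNA fluorescence was normalized to artemisinin and DMSO controls.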

CP203 = test system: CP203
Method in brief: as §1

CP211 = test system: CP211
Method in brief: as §1

CP215 = test system: CP215
Method in brief: as §1

CP217 = test system: CP217
Method in brief: as §1

CP237 = test system: CP237
Method in brief: as §1

CP238 = test system: CP238
Method in brief: as §1

CP247 = test system: CP247
Method in brief: as §1

CP250 = test system: CP250
Method in brief: as §1

CP252 = test system: CP252
Method in brief: as §1

CP256 = test system: CP256
Method in brief: as §1

CP260 = test system: CP260
Method in brief: as §1

CP262 = test system: CP262
Method in brief: as §1

CP265 = test system: CP265
Method in brief: as §1

CP266 = test system: CP266
Method in brief: as §1

CP268 = test system: CP268
Method in brief: as §1

CP269 = test system: CP269
Method in brief: as §1

CP286 = test system: CP286
Method in brief: as §1

CP291 = test system: CP291
Method in brief: as §1

CP297 = test system: CP297
Method in brief: as §1

Measured: Potency
Potency means the concentration at half of the fitted maximal effect.

CS(=O)(=O)OCC(O)C(O)COS(C)(=O)=O (stereo not given)
inactive: all assays above

CCCCC/C=C\C/C=C\C/C=C\CCCCC(=O)O
not listed: CP297
inactive: all other assays above

O=C1CCC(=O)N1CO
not listed: CP297
inactive: all other assays above

O=C1c2ccccc2CN2C(=O)c3ccccc3CN12
inactive: all assays above

O=C(O)CCC/C=C\C[C@@H]1[C@@H](/C=C/[C@@H](O)COc2cccc(Cl)c2)[C@H](O)C[C@@H]1O
inactive: all assays above

COC(=O)C(CN)c1c[nH]c2ccc(OC)cc12 (stereo not given)
inactive: all assays above

CC1C(=O)CC2C3(C)CCC2(C(C)C(=O)O)C(=O)C13 (stereo not given)
inactive: all assays above

NC(=O)[C@H]1O[C@@H](O)[C@H](O)[C@@H](O)[C@@H]1O
inactive: all assays above

OC/C=C/c1ccccc1
inactive: all assays above

COc1ccc(/C=C/C(=O)O)cc1
inactive: all assays above

CO
inactive: all assays above

CCc1ccc(S(=O)(=O)O)cc1
not listed: CP297
inactive: all other assays above

O=C1CCC(c2ccccc2)(C2CCN(Cc3ccccc3)CC2)C(=O)N1 (stereo not given)
active: CP237 11.2 µM
not listed: CP297
inactive: all other assays above

FC(F)(F)C(F)(F)C(F)(F)C(F)(F)C(F)(F)F
inactive: all assays above

CC(C)CCCC(C)NC(C)C (stereo not given)
not listed: CP297
inactive: all other assays above

Cc1ccc(C(C)(C)c2ccc(C)cc2)cc1
inactive: all assays above

CCC(Cc1c(I)cc(I)c(O)c1I)C(=O)O (stereo not given)
inactive: all assays above

CCCCCCCCCCCCCCCCCCCCCC(=O)Nc1ccn([C@@H]2O[C@H](CO)[C@@H](O)[C@@H]2O)c(=O)n1
inactive: all assays above

O=P(O)(O)O
inactive: all assays above

CC(C)CCC[C@@H](C)[C@H]1CC[C@H]2[C@@H]3CC[C@@H]4C[C@H](O)CC[C@]4(C)[C@H]3CC[C@]12C
inactive: all assays above

CCCCC(CC)COS(=O)(=O)O (stereo not given)
inactive: all assays above

O=C(O)c1ccc(NC(=O)[C@H](Cc2ccc(O)cc2)NC(=O)c2ccccc2)cc1
inactive: all assays above

CN(CCO)CC(O)Cn1cnc2c1c(=O)n(C)c(=O)n2C (stereo not given) (tested in a mixture with another compound)
inactive: all assays above

CC1=CCC2CC1C2(C)C (stereo not given)
inactive: all assays above

CN1C(=O)C[C@@H](C(=O)N[C@@H](Cc2cnc[nH]2)C(=O)N2CCC[C@H]2C(N)=O)NC1=O
inactive: all assays above

CCCCCCCCCCCCCCCCCC(=O)OCC(C)O (stereo not given)
inactive: all assays above

O=C(O)Cc1nn(Cc2ccc(Br)cc2F)c(=O)c2ccccc12
inactive: all assays above

From PubChem BioAssay (NCATS)
